Among the data in PubChem BioAssay (Tox21) are Potency values, retold here.

The nature of test [1]: Nuclear factor erythroid 2-related factor 2/antioxidant responsive element (Nrf2/ARE) small molecule agonists: qHTS cell viability counter screen in human keratinocytes (AID 1919968; active = well fitted curve in the direction sought with a large enough effect in the repeat runs; an effect the other way counts as inactive or inconclusive; note: nearly all actives have a fitted effect of over 55% in size; note: potency is the fitted concentration of half-maximal effect). Summed up: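 Stably transfected HaCaT (KeratinoSens), 1,500/well. Test agents in DMSO were applied for 23 h, 37 C/5% CO2. CellTiter-Fluor was incubated 1 h before the fluorescence read.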
The nature of test [2]: Nuclear factor erythroid 2-related factor 2/antioxidant responsive element (Nrf2/ARE) small molecule agonists: luciferase reporter gene qHTS assay in human keratinocytes (AID 1919969). Note: nearly all actives have a fitted effect of over 35% in size. Note: potency is the fitted concentration of half-maximal effect. On the technique in general: Reporter assays use an easily measured gene product as a stand-in for the process of interest.
Test [3] has as its target Gonadotropin-releasing hormone receptor (Homo sapiens) (UniProt P30968). Description: Human gonadotropin-releasing hormone receptor (GnRHR) small molecule agonists, calcium flux assay in GnRHR-HEK293 cells (AID 1920063). Note: nearly all actives have a fitted effect of over 35% in size. Note: potency is the fitted concentration of half-maximal effect. Summed up: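 Stable human GnRHR HEK293 line. 18 h plating, then calcium dye for 1 h at 37 C. Agonist-mode compound addition from DMSO stocks; fluorescence monitored 3 min.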

Test [4] can be described thus: G protein-coupled receptor (GPCR) small molecule agonists, calcium flux assay: HEK293 wild type cell line counter screen (AID 1920065). Summed up:
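Following 18 h incubation at 37 C/5% CO2, plates got calcium dye for 1 h; compounds, ATP or DMSO were then pinned in and fluorescence followed kinetically (480/540 nm).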
In general terms: Calcium assays in cells follow changes in intracellular calcium, usually with a dye or a luminescent sensor.

Test [5] can be described thus: p53 small molecule agonists, cell-based qHTS assay with human liver microsomes (AID 1963577). Summed up: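 p53RE-bla cells, 4,000/well, compound added after 5 h, with human liver microsomes 0.5 mg/mL and NADPH 0.5 mg/mL final; 16 h at 37 C, then LiveBLAzer 2 h RT, fluorescence.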
Test [6] in a line: p53 small molecule agonists, cell-based qHTS assay with rat liver microsomes (AID 1963578). Summed up: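 p53RE-bla cells, 4,000/well, pre-incubated 5 h, then given compounds plus rat liver microsomes (0.5 mg/mL final) and NADPH (0.5 mg/mL final). Incubation 16 h at 37 C; beta-lactamase reporter read by LiveBLAzer fluorescence after 2 h at room temperature.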
For orientation: In qHTS, concentration-response curves come from the screen itself.

The nature of test [7]: p53 small molecule agonists, cell-based qHTS assay with human liver microsomes: qHTS cell viability counter screen (AID 1963579). Note: nearly all actives have a fitted effect of over 45% in size. Note: potency is the fitted concentration of half-maximal effect. Summed up:
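p53RE-bla cells, 4,000/well, dosed 5 hours after plating, with human liver microsomes (0.5 mg/mL final) plus NADPH (0.5 mg/mL final), 16 hours at 37 C. Viability read as CellTiter-Glo luminescence after 30 min at room temperature.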

The nature of test [8]: p53 small molecule agonists, cell-based qHTS assay with rat liver microsomes: qHTS cell viability counter screen (AID 1963580). Note: nearly all actives have a fitted effect of over 45% in size. Note: potency is the fitted concentration of half-maximal effect. Summed up: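 Luminescent ATP readout (CellTiter-Glo, 30 min at room temperature) reports viability of p53RE-bla HCT-116 cells after 16 h at 37 C with test compounds under metabolic activation by rat liver microsomes and NADPH at 0.5 mg/mL final each.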

The nature of test [9]: p53 small molecule agonists, cell-based qHTS assay: qHTS cell viability counter screen (AID 1963581). Note: nearly all actives have a fitted effect of over 45% in size. Note: potency is the fitted concentration of half-maximal effect. The method in brief:
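qHTS counter screen: 16 h compound exposure at 37 C of p53RE-bla HCT-116 cells (4,000 per well, seeded 5 h prior), cell viability by ATP luminescence.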

Test [10] in a line: p53 small molecule agonists, cell-based qHTS assay (AID 1963582; active = well fitted activation curve with a large enough effect in the signal ratio in the repeat runs, not every such curve was filed as active; the % refers to the signal ratio). Summed up:
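Measured: fluorescence from cleaved LiveBLAzer substrate. System: p53RE-bla cells, 16 h compound treatment at 37 C, 2 h substrate step at room temperature.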

Test [11] has as its target 5-hydroxytryptamine receptor 2A (Homo sapiens) (UniProt P28223). Description: 5-hydroxytryptamine receptor 2A (HTR2A) small molecule antagonists, cell-based qHTS assay (AID 1963586). Note: nearly all actives have a fitted effect of over 45% in size. The method in brief:
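CHO cells stably expressing human HTR2A were plated for 18 h at 37 C, then loaded with calcium dye for 1 h. Compounds were preincubated 5 min at room temperature before DOI (4 nM solution) was added. Kinetic fluorescence was read for 3 min.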

The target is the same in test [12]. Kind of test: 5-hydroxytryptamine receptor 2A (HTR2A) small molecule agonists, cell-based qHTS assay (AID 1963587). Note: nearly all actives have a fitted effect of over 30% in size. Note: potency is the fitted concentration of half-maximal effect. The method in brief:
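HTR2A-CHO cells, plated 18 h at 37 C/5% CO2, dye-loaded 1 h at 37 C; compounds in DMSO added by pin tool (agonist mode). Intracellular calcium flux read as kinetic fluorescence on FDSS over 2 min at 1 s intervals.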

Test [13] addresses Muscarinic acetylcholine receptor M1 (Homo sapiens) (UniProt P11229). Description: Cholinergic receptor muscarinic 1 (CHRM1) small molecule antagonists, cell-based qHTS assay (AID 1963588). Note: nearly all actives have a fitted effect of over 40% in size. Note: potency is the fitted concentration of half-maximal effect. Summed up: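 Compounds were tested at 15 concentrations in three independent runs. Dye-loaded CHRM1-CHO cells were exposed 5 min at room temperature before stimulation by acetylcholine added at 50nM. Intracellular calcium was read kinetically on FDSS for 3 min.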

The target is the same in test [14]. Description: Cholinergic receptor muscarinic 1 (CHRM1) small molecule agonists, cell-based qHTS assay (AID 1963589). Note: nearly all actives have a fitted effect of over 35% in size. The method in brief:
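Kinetic fluorescence (1 s intervals) of calcium-sensitive dye in human M1 CHO cells after compound addition; cells pre-incubated 18 h at 37 C/5% CO2 and dye-loaded 1 h.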

The nature of test [15]: cAMP Responsive Elements (CRE) small molecule agonists, cell-based qHTS assay (AID 1963590). Summed up: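 Test agents in DMSO were incubated 3 h at 37 C/5% CO2 with CRE-bla HEK 293T cells seeded 18 h earlier; LiveBLAzer B/G FRET substrate was added and read after 2 h at room temperature.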
A short description of test [16]: cAMP Responsive Elements (CRE) small molecule antagonists, cell-based qHTS assay (AID 1963591; active = well fitted inhibition curve with a large enough effect in the signal ratio in the repeat runs, not every such curve was filed as active; the % refers to the signal ratio). Summed up: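 Reporter line CRE-bla HEK 293T in dialyzed-FBS DMEM; cells preincubated 18 h, treated 3 h with compound plus NKH477 (0.25 uM final); LiveBLAzer FRET, 2 h RT.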
In test [17] the target is Beta-2 adrenergic receptor (Homo sapiens) (UniProt P07550). Kind of test: Adrenergic beta2 receptor (ADRB2) small molecule antagonists, cell-based qHTS assay (AID 1963592). Note: series mostly up to about 92 µM; nearly all actives have a fitted effect of over 50% in size. The method in brief: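 Assay format: CHO-ADRB2 cells, 18-20hr seeding at 37C/5% CO2, then compound plus 1nM isoproterenol agonist mix for 0.5hr RT. Homogeneous time-resolved fluorescence cAMP detection after 1hr, expressed as 665/615 nm ratio.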
Sequence of Beta-2 adrenergic receptor (Homo sapiens) (P07550 whole entry, looked up): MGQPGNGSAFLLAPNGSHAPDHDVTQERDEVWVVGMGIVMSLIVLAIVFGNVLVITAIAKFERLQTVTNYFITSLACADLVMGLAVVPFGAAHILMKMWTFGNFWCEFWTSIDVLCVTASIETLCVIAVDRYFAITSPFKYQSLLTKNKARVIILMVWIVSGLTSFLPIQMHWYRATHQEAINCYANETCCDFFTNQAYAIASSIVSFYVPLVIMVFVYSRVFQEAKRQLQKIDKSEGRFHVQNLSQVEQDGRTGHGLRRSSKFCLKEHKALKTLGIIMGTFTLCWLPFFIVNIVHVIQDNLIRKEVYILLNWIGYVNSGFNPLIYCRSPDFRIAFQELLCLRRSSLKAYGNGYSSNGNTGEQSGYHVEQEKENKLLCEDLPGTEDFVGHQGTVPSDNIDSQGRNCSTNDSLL

The target of test [18] is D(2) dopamine receptor (Homo sapiens) (UniProt P14416). Description: Dopamine D2 receptor (DRD2) small molecule agonists, cell-based qHTS assay (AID 1963594). Note: nearly all actives have a fitted effect of over 35% in size. The method in brief:
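HEK293 cells stably expressing DRD2 were cultured 24 h at 37 C, then given Ro20-1724 (0.1 mM final) and compounds for 10 min at room temperature. NKH477 (200nM) was then added for 30 min. cAMP was read by HTRF.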

The target is the same in test [19]. Description: Dopamine D2 receptor (DRD2) small molecule antagonists, cell-based qHTS assay (AID 1963595; active = well fitted inhibition curve with a large enough effect in the signal ratio in the repeat runs, with a control signal flat; the % refers to the signal ratio; note: potency is the fitted concentration of half-maximal effect). Summed up:
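HEK293 cells stably expressing DRD2, preincubated with 0.1 mM Ro20-1724 and compounds 10 min, were stimulated with 200 nM NKH477 plus 12 nM quinpirole for 30 min at room temperature; cAMP measured by HTRF (665/620 nm).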

For test [20], the target named is KiSS-1 receptor (Homo sapiens) (UniProt Q969F8). Description: Human kisspeptin (KISS1R) small molecule agonists, calcium flux assay in KISS1R-HEK293 cells (AID 1920064; active = well fitted curve in the direction sought with a large enough effect in the repeat runs; an effect the other way counts as inactive or inconclusive). Summed up: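 After overnight (18 h) culture at 37 C/5% CO2, human KISS1R-HEK293 cells received calcium dye for 1 h, then test compound; emission at 540 nm (excitation 480 nm) was tracked for 3 min.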
Sequence of KiSS-1 receptor (Homo sapiens) (Q969F8 whole entry, looked up): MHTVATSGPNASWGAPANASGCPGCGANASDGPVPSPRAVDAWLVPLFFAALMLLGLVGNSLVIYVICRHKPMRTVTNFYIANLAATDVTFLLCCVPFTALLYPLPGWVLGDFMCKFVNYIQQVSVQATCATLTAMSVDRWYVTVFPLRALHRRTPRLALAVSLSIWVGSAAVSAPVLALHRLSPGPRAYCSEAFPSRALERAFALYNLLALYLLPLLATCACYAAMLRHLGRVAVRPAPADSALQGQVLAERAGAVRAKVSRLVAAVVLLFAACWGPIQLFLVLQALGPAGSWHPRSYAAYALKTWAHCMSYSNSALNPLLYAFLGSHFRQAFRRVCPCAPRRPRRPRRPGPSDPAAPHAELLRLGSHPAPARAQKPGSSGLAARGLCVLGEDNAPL

Where “and” joins values, the source holds several entries; their conditions need not be identical. Equal values may be shown once. Inconclusive results are not listed. More than one record can exist for a structure, and the calls need not agree. Calls of active or inactive are those of the source. Unless noted, calls come from the whole dose curve.

Sequence of Gonadotropin-releasing hormone receptor (Homo sapiens) (P30968 whole entry, looked up): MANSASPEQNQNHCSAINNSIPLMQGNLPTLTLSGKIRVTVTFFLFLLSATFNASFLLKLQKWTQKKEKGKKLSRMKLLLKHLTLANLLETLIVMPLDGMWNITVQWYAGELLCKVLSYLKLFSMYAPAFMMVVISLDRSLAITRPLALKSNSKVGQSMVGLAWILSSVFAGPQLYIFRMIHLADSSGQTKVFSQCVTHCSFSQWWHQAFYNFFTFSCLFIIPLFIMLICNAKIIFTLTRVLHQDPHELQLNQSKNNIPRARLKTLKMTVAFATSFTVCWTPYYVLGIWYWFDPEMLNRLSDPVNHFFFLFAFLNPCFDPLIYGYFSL
Sequence of 5-hydroxytryptamine receptor 2A (Homo sapiens) (P28223 whole entry, looked up): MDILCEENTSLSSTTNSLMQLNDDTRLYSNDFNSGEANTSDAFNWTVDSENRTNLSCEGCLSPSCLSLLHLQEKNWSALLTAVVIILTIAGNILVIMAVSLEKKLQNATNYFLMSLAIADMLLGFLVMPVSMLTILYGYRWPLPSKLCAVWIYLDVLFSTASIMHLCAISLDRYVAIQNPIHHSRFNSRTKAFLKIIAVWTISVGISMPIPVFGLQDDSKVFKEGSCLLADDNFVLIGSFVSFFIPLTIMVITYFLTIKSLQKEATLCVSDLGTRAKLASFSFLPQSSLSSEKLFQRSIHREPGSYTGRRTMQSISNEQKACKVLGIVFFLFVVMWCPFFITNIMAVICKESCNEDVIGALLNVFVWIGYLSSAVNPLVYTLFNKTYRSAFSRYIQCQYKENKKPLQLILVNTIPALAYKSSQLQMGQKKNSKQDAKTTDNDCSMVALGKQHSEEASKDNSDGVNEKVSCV
Sequence of D(2) dopamine receptor (Homo sapiens) (P14416 whole entry, looked up): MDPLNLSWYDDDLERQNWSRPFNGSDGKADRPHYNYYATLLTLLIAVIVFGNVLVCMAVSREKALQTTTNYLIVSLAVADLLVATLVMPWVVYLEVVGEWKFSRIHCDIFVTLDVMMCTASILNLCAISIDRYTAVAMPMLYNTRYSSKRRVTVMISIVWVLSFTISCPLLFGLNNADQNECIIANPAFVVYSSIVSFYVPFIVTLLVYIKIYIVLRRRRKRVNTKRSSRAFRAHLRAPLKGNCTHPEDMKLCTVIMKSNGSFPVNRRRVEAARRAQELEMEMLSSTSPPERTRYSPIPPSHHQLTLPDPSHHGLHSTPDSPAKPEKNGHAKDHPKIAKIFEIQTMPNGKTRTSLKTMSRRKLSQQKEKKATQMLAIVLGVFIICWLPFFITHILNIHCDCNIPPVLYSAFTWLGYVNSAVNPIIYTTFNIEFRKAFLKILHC
Sequence of Muscarinic acetylcholine receptor M1 (Homo sapiens) (P11229 whole entry, looked up): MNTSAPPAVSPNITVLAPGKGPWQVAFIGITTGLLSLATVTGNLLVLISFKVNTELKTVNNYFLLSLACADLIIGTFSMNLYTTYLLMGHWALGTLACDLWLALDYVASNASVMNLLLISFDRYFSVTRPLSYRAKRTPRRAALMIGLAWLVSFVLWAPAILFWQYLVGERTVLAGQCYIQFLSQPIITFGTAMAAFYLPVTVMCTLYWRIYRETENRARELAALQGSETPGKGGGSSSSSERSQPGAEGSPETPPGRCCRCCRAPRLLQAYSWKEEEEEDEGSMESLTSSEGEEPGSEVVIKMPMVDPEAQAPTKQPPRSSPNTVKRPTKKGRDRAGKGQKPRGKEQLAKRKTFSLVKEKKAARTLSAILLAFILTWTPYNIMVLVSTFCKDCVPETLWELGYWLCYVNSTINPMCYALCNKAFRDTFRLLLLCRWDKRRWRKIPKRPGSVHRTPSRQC

As to `Cc1cc(Cl)ccc1N=CN(C)C`, the Potency entry in test [1], in test [2], in [3], in test [4], in [5] and in test [6] was “inactive” each time. The Potency result in test [7], in [8], in test [9], in [10], in [11] and in test [12] was “inactive” throughout. Moreover, the Potency result in test [13], in test [14], in [15], in [16], in test [17] and in test [18] was “inactive” in each case. Further, the Potency result in [19] was “inactive”.
For `ClCCOCOCCCl`, the Potency entry in [1], in [2], in test [3], in test [20], in test [5] and in test [6] was “inactive” each time. Besides, the Potency result in [7], in test [8], in [10], in test [11], in test [12] and in [13] was “inactive” throughout. In addition, the Potency result in test [14], in test [15], in test [16], in test [17] and in test [19] was “inactive” in each case.
On to `c1cc2c3c(cccc3c1)CC2`, for which the Potency result in test [1], in test [2], in [3], in [4], in test [5] and in test [6] was “inactive” each time. The Potency entry in test [7], in test [8], in [9], in test [10], in test [11] and in test [12] was “inactive” in each case. For the same compound, the Potency result in [13], in test [14], in [15], in [16], in test [17] and in [18] was “inactive” each time. Further, the Potency result in [19] was “inactive”.
Consider `C[C@]12C=CC3=C4CCC(=O)C=C4CC[C@H]3[C@@H]1CC[C@@H]2O`, for which the Potency result in [1], in test [3], in test [20], in [7], in [8] and in test [9] was “inactive” in each case. Further, the Potency entry in test [17] and in test [19] was “inactive” each time. In addition, in test [2], the Potency is 27.1 µM (active) and 58 µM (active).
For `Cc1ccc(Cl)c(O)c1`, the Potency result in test [1], in test [2], in test [3], in test [20], in test [5] and in test [6] was “inactive” in each case. Also, the Potency entry in test [7], in test [8], in test [10], in test [11], in test [12] and in test [13] was “inactive” each time. Further, the Potency entry in [14], in [15], in test [16], in [17] and in test [19] was “inactive” throughout.
As for `OCC(Cl)CCl` (configuration not stated), the Potency result in test [1], in [2], in [3], in test [20], in test [5] and in [7] was “inactive” in each case. Moreover, the Potency result in test [8], in test [9], in [10], in test [11], in [12] and in [13] was “inactive” throughout. Further, the Potency entry in [15], in test [16], in test [17], in [18] and in test [19] was “inactive” each time.
As to `CC[n+]1c(-c2ccccc2)c2cc(N)ccc2c2ccc(N)cc21`, the Potency in test [1] is 48.3 µM (active) and 7.5 µM (active); in [2], “inactive and 10.6 µM (active)”; in test [13] it was 8.36 µM (active) and 9.18 µM (active). For the same compound, the Potency entry in test [3], in test [20], in test [5], in test [6], in [7] and in test [9] was “inactive” each time. The Potency entry in test [11], in [12] and in test [14] was “inactive” in each case.
Take `O=C(Cl)/C=C/C(=O)Cl`: the Potency result in test [1], in test [2], in test [3], in test [20], in [5] and in [6] was “inactive” in each case. Also, the Potency result in test [7], in [8], in test [10], in [11], in [12] and in test [15] was “inactive” throughout. In addition, the Potency entry in test [16], in [18] and in [19] was “inactive” throughout.
As for `N#CSCSC#N`, the Potency in [1] is 14 µM (active) and 21.5 µM (active); in [2], 15.2 µM (active); in [3], 39.8 µM (active); in test [7], 26.3 µM (active); in test [8], 37.2 µM (active); in [9], 46.8 µM (active). The Potency in test [12] is 50.1 µM (active) and 48.5 µM (active); in test [19], 27.9 µM (active) and 27 µM (active). The Potency result in test [20], in [6], in test [11] and in test [13] was “inactive” in each case.
